Our source for the growth values is PubChem BioAssay (NCI).

Common to all, as to experiment: NCI-60 one-dose screen, 48 h (100 = growth as untreated, 0 = no growth, -100 = all killed)
What all share (conditions): 10 µM unless noted

For experiment [1], the system named is RPMI-8226 leukemia.
Experiment [2] relates to OVCAR-8 ovarian.
Experiment [3] relates to OVCAR-5 ovarian.
Experiment [4] deals with OVCAR-4 ovarian.
The subject of experiment [5] is SK-OV-3 ovarian.
Experiment [6] has as its system IGROV1 ovarian.
In experiment [7] the test system is OVCAR-3 ovarian.
The test system of experiment [8] is HS 578T breast.
In experiment [9] the test system is NCI/ADR-RES ovarian.
The subject of experiment [10] is T-47D breast.
In experiment [11] the test system is BT-549 breast.
Experiment [12] relates to MDA-MB-435 melanoma.
Experiment [13] concerns SW-620 colon.
The test system of experiment [14] is MCF7 breast.
The subject of experiment [15] is HCT-116 colon.
Experiment [16] relates to HCC-2998 colon.
The subject of experiment [17] is KM12 colon.

Molecules are shown by their SMILES. Compounds without any hit were thinned out: in the full panel of roughly 83,000, 20% have a hit.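 Negative percent growth values reflect cell death: -40 means 40% of the cells present at the start died, and -100 means all died.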 Values without a mark were called inactive. Active and inactive are the calls of the source. The calls were made as follows: active = growth percent below 10; inactive = the rest.

Consider `CC[N+](C)(CC)CCCC(C)Nc1ccnc2cc(Cl)ccc12` (stereo not drawn), for which the growth in [1] is 106%; in [2] it was 100%; in [3], 119%; in [4] it was 112%; in experiment [5] it was 111%; in [6], 110%. For the same molecule, the growth was 101% in experiment [7]; 104% in experiment [8]; 112% in [9]; 101% in [10]; 117% in [11]; 108% in [12]. The growth is 106% in experiment [13]; 96.4% in experiment [14]; 110% in experiment [15]; 119% in [16]; 102% in experiment [17].
On to `CCC(C)CC(C)C(=O)c1c(O)ccn(O)c1=O` (stereo not drawn), for which the growth was 11.7% in experiment [1]; 17.8% in experiment [2]; 72.8% in experiment [3]; 30.3% in [4]; 65.3% in [5]; 24.2% in experiment [6]. Moreover, the growth in experiment [7] was 19%; in experiment [8], 62%; in experiment [9], 4.73% (active); in experiment [10] it was 35.5%; in [11], 35.6%; in [12], 46.8%. For the same molecule, the growth in experiment [13] was 25%; in [14] it was 18.9%; in experiment [15], 22.7%; in [16], 89.7%; in experiment [17], 34.2%.
As for `COc1ccc(-c2noc(N)c2-c2cc(OC)c3c(c2)OCO3)cc1`, the growth in [1] is 7.65% (active); in experiment [2], 26.6%; in [3] it was 61.6%; in experiment [4] it was 91.7%; in experiment [5], 27.6%; in experiment [6], 44.6%. Moreover, the growth in experiment [7] is -9.87% (active); in experiment [8], 21.4%; in experiment [9] it was 9.7% (active); in experiment [10], 33.7%; in experiment [11] it was 48%; in [12], -59.3% (active). The growth is 17.5% in [13]; 19.1% in experiment [14]; 20% in experiment [15]; 46% in experiment [16]; 23.9% in experiment [17].
As for `Cc1cc(O)c2c(c1)C[C@H]1[C@@H]3CC[C@H]4CC(=O)CC[C@]4(C)[C@H]3CC(=O)[C@]21C`, the growth in [1] was 56.6%; in experiment [2], 97.4%; in experiment [3], 79.7%; in experiment [4], 109%; in experiment [5], 114%; in experiment [6], 126%. Besides, the growth in experiment [7] was 98%; in experiment [8], 33%; in experiment [9], 83.8%; in experiment [10], 67.9%; in [11] it was 91.4%; in [12], 91.1%. Also, the growth in [13] was 103%; in [14] it was 95.6%; in [15], 77.1%; in [16], 87.9%; in experiment [17], 81.2%.
As for `CCC1=C(c2ccc(OC)cc2)C(C)Oc2cc(OC(C)=O)ccc21` (stereo not drawn), the growth in experiment [1] was 75.6%; in [2], 68.8%; in [3], 128%; in experiment [4], 72.4%; in [5], 80.6%; in experiment [6], 104%. The growth is 86.9% in experiment [7]; 83.5% in experiment [8]; 75.6% in experiment [9]; 65.4% in experiment [10]; 95.4% in experiment [11]; 40.7% in experiment [12]. For the same molecule, the growth in [13] is 90.5%; in [14], 82.4%; in [15], 74.5%; in [16] it was 107%; in [17], 77.7%.
With `COC(=O)CCC1=C(C)C(C)=N/C1=C\c1[nH]c(-c2ccc[nH]2)cc1OC`, the growth in experiment [1] is -61.8% (active); in experiment [2], 5.55% (active); in experiment [3], 22.7%; in experiment [4], 11.8%; in experiment [5], 16.2%; in [6], 18.4%. The growth in [7] is -34.5% (active); in [8], -6.06% (active); in experiment [9], 6.26% (active); in experiment [10], 7.35% (active); in experiment [11], 29.2%; in experiment [12], -5.95% (active). Besides, the growth in experiment [13] was 7.46% (active); in experiment [14], 4.8% (active); in experiment [15] it was -59.8% (active); in [16], 12.5%; in [17], 12.7%.
On to `Cc1ccc(NC(=O)Nc2ccc(-c3cccnc3)cc2N2CCC(CO)CC2)cc1`, for which the growth was 19.4% in experiment [1]; 44.2% in [2]; 43.6% in experiment [3]; 45% in experiment [4]; 28.4% in experiment [5]; 63.1% in [6]. The growth in experiment [7] was 4.71% (active); in [8] it was 10.6%; in experiment [9], 40%; in experiment [10] it was 42.7%; in experiment [11], 25.2%; in experiment [12] it was 4.25% (active). The growth in experiment [13] was 20.3%; in experiment [14] it was 9.77% (active); in experiment [15] it was 8.43% (active); in experiment [16], 14.1%; in experiment [17], 20.1%.
With `COc1ccc(-c2cncn2-c2ccc(-c3nc4cc(OC)c(OC)c(OC)c4s3)cc2)cc1N`, the growth in [1] is 62.2%; in experiment [2] it was 37.1%; in experiment [3], 96.4%; in experiment [4], 46.7%; in [5], 103%; in [6], 58.8%. For the same molecule, the growth is 44.2% in [7]; 74.7% in experiment [8]; 52.4% in experiment [9]; 50.5% in experiment [10]; 31.5% in experiment [11]; 47.6% in experiment [12]. Besides, the growth is 63.6% in experiment [13]; 39.9% in experiment [14]; 36.3% in experiment [15]; 80.5% in experiment [16]; 51.8% in [17].
`C=C(C[C@](O)(C(=O)/C=C/c1ccc(Cl)cc1)C(=O)OC)c1ccccc1`: the growth is -20.3% (active) in experiment [1]; 50.2% in experiment [2]; 105% in [3]; 84.4% in [4]; 95.7% in [5]; 81.2% in experiment [6]. Also, the growth in experiment [7] is 61.7%; in experiment [8], 104%; in experiment [9] it was 59.2%; in [10], 36.2%; in experiment [11], 79.5%; in experiment [12] it was 66.5%. Also, the growth in [13] is 30.3%; in experiment [14], 5.85% (active); in experiment [15], 34.9%; in experiment [16], 41.9%; in experiment [17], 15.3%.
